Assays:
Details in all cases: concentration: 1 μM, replicates: in singlicate; n = 1
[1] = tested on: AURKC
[2] = tested on: AXL
[3] = tested on: T1, BIKE
T1 construct: gene BMP2K

[4] = tested on: BLK
[5] = tested on: BMPR1A
[6] = tested on: BMPR1B
[7] = tested on: BMPR2
[8] = tested on: BMX
[9] = tested on: BRAF
[10] = tested on: T2, BRK
T2 construct: gene PTK6

[11] = tested on: BRSK1
[12] = tested on: BRSK2
[13] = tested on: BTK
[14] = tested on: BUB1
[15] = tested on: CAMK1B
[16] = tested on: CAMK1D
[17] = tested on: CAMK1G
[18] = tested on: CAMK1
[19] = tested on: CAMK2A
[20] = tested on: CAMK2B
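Also: KINOMEscan kinase panel screen.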

Row | Structure (SMILES) | %Inh [1] [%] | %Inh [2] [%] | %Inh [3] [%] | %Inh [4] [%] | %Inh [5] [%] | %Inh [6] [%] | %Inh [7] [%] | %Inh [8] [%] | %Inh [9] [%] | %Inh [10] [%] | %Inh [11] [%] | %Inh [12] [%] | %Inh [13] [%] | %Inh [14] [%] | %Inh [15] [%] | %Inh [16] [%] | %Inh [17] [%] | %Inh [18] [%] | %Inh [19] [%] | %Inh [20] [%]
1 | NC(=O)c1sc(-n2cnc3ccccc32)cc1OCc1ccccc1F [GSK1024306] | 38 | 0 | 60 | 0 | 0 | 0 | 27 | 6 | 0 | 14 | 5 | 0 | 0 | 20 | 31 | 0 | 0 | 0 | 0 | 0
2 | CN1CCC(n2cnc(-c3ccc(F)cc3)c2-c2ccnc(NC3CCNCC3)n2)CC1 [SB-229482] | 0 | 48 | 0 | 10 | 6 | 0 | 1 | 0 | 0 | 0 | 0 | 0 | 10 | 17 | 28 | 0 | 2 | 0 | 0 | 0
3 | O=C(CCO)NCCn1ccc2ncnc(Nc3ccc(Oc4cccc(C(F)(F)F)c4)c(Cl)c3)c21 | 0 | 0 | 0 | 0 | 0 | 0 | 0 | 0 | 0 | 13 | 0 | 0 | 0 | 0 | 0 | 7 | 0 | 0 | 0 | 0
4 | Cl.c1ccc(Cn2ccc3cc(Nc4ncnc5ccccc45)ccc32)cc1 [GW275568] | 0 | 0 | 13 | 0 | 0 | 0 | 13 | 18 | 0 | 0 | 0 | 20 | 0 | 0 | 34 | 27 | 8 | 24 | 9 | 0
5 | Fc1cccc(COc2ccc(Nc3ncnc4nn5ccccc5c34)cc2Cl)c1 [GW689066] | 6 | 0 | 15 | 57 | 0 | 0 | 4 | 5 | 0 | 0 | 0 | 0 | 15 | 49 | 15 | 21 | 0 | 19 | 0 | 0
6 | Nc1nccc2scc(-c3ccc4c(c3)CCN4C(=O)Cc3cc(F)ccc3F)c12 [GSK2587663] | 35 | 41 | 10 | 54 | 0 | 0 | 0 | 23 | 3 | 32 | 4 | 0 | 0 | 45 | 27 | 21 | 4 | 29 | 0 | 0
7 | Clc1ccc(-c2cc(-c3c[nH]nc3-c3ccccn3)ccn2)cc1 [GW681251] | 17 | 0 | 23 | 35 | 0 | 0 | 0 | 10 | 0 | 0 | 0 | 0 | 0 | 31 | 0 | 2 | 0 | 0 | 0 | 0
8 | FC(F)(F)c1ccc(-c2nn3ncccc3c2-c2ccnc(Nc3cccc(C(F)(F)F)c3)n2)cc1 [GW828205] | 12 | 0 | 1 | 1 | 0 | 0 | 0 | 0 | 0 | 0 | 0 | 0 | 49 | 0 | 0 | 18 | 0 | 11 | 0 | 0
9 | Fc1cccc(COc2ccc(Nc3ncnc4cc[nH]c34)cc2Cl)c1 | 8 | 16 | 9 | 1 | 21 | 16 | 15 | 6 | 0 | 11 | 2 | 0 | 0 | 1 | 7 | 0 | 10 | 29 | 27 | 28
10 | COc1ccc(Nc2nccc(N3CCC(NC(=O)c4cccc(NC(C)=O)c4)C3)n2)cc1 (stereo not drawn) [GSK1379732] | 1 | 1 | 0 | 40 | 0 | 0 | 9 | 16 | 0 | 0 | 0 | 0 | 36 | 54 | 9 | 8 | 0 | 13 | 0 | 0
11 | O=C(Nc1ccccc1F)NC1CCN(c2ccnc(Nc3ccc(F)cc3)n2)C1 (stereo not drawn) [GSK1379722] | 30 | 0 | 8 | 16 | 0 | 0 | 13 | 7 | 7 | 5 | 17 | 0 | 12 | 44 | 0 | 0 | 0 | 0 | 0 | 0
12 | CNc1nccc(-c2c(-c3ccc(F)cc3)ncn2CCCN2CCOCC2)n1 [SB-222516] | 21 | 14 | 0 | 17 | 13 | 0 | 30 | 3 | 6 | 0 | 0 | 3 | 0 | 0 | 0 | 0 | 0 | 0 | 8 | 16
13 | Nc1nc(-c2ccccn2)c(-c2ccnc3ccccc23)s1 [GW548057] | 25 | 8 | 33 | 9 | 0 | 35 | 32 | 9 | 0 | 1 | 0 | 0 | 8 | 39 | 33 | 8 | 0 | 4 | 1 | 0
14 | Clc1cccc(-c2nc(Nc3ccncc3)c3ccccc3n2)c1 [GW873004] | 10 | 0 | 10 | 19 | 21 | 4 | 10 | 43 | 0 | 24 | 1 | 23 | 0 | 31 | 0 | 0 | 0 | 0 | 1 | 4
15 | Fc1cccc(COc2ccc(Nc3ncnc4sc(-c5ccc[nH]5)cc34)cc2Cl)c1 [GW707818] | 9 | 0 | 24 | 0 | 25 | 0 | 1 | 6 | 0 | 0 | 1 | 16 | 5 | 25 | 9 | 22 | 0 | 25 | 0 | 0
16 | CCc1nc(-c2cccc(C)c2)c(-c2ccnc(NC(=O)c3ccccc3)c2)s1 | 0 | 0 | 0 | 16 | 0 | 9 | 8 | 0 | 17 | 0 | 0 | 17 | 42 | 17 | 0 | 7 | 0 | 13 | 4 | 0
17 | CC(C)(C)OC(=O)NC1CCCN(c2cc(-c3ccc4c(N)n[nH]c4c3)nc(N)n2)C1 (stereo not drawn) [GSK2286096] | 53 | 5 | 10 | 0 | 0 | 0 | 0 | 8 | 16 | 13 | 0 | 0 | 0 | 0 | 25 | 21 | 11 | 16 | 0 | 0
18 | COc1cc2c(Nc3cccc(NC(=O)c4ccccc4)c3)ncnc2cc1OCCCN1CCOCC1 [GSK223810] | 51 | 42 | 42 | 58 | 9 | 0 | 0 | 33 | 34 | 18 | 0 | 10 | 0 | 31 | 37 | 18 | 0 | 32 | 0 | 0
19 | Cc1cccc(-c2nc(Nc3ccc4[nH]nnc4c3)c3ccccc3n2)n1 [GW867587] | 0 | 0 | 0 | 3 | 0 | 0 | 8 | 0 | 0 | 0 | 0 | 0 | 0 | 13 | 0 | 0 | 0 | 0 | 0 | 8
20 | Nc1n[nH]c2nnc(-c3ccccc3)cc12 [SB-517389] | 0 | 0 | 0 | 0 | 4 | 0 | 0 | 0 | 0 | 20 | 0 | 0 | 0 | 0 | 38 | 28 | 0 | 15 | 0 | 0
21 | N#Cc1ccc(Oc2ccc(Nc3ncnc4cc[nH]c34)cc2Cl)cc1 | 11 | 22 | 1 | 28 | 18 | 8 | 25 | 13 | 0 | 11 | 3 | 0 | 0 | 12 | 0 | 33 | 17 | 24 | 21 | 22

Reference: article PMC5540273 (PLoS ONE, 2017)
